hgDAF12 agonist – agonists of H. glycines DAF-12 nuclear receptor; HEK293 GAL4-hgDAF12 UAS-luciferase reporter, agonist luminescence; normalized to butyrate control; activation, % at 6.8 µM; 370,000 compounds, 1.8% hits; AID 687014;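 active = activation above a cutoff set at the mean of all screened compounds plus 3 SD, cut at about 10% in these data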;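 note: 0% = DMSO wells and 100% = sodium butyrate wells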
SMARCA2 act – increases SMARCA2 function in MMTV reporter cells | MG213 cells, MMTV-luciferase reporter, dexamethasone, overnight | activation, % at 9.1 µM | 370,000 compounds, 1% hits; in the data active = activation above about 7.8%;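 note: 0% = vehicle wells and 100% = reference activator wells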
ssDAF-12 act – activates DAF-12 receptor from parasite S. stercoralis; HEK293 ssDAF-12/GRIP1 lit1-tk-luc reporter, luminescence; % of 3 µM dafachronic acid response; activation, % at 6.8 µM; 370,000 compounds, 1% hits; AID 652126;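 active = activation above the mean over all tested compounds plus 3 SD, cut at about 0.9% in these data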;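 note: 0% = DMSO-only wells and 100% = 3 µM delta7-dafachronic acid wells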
DAX1 inh-1 – DAX1 (NR0B1) inhibition, primary screen; HEK293T StAR-luciferase reporter, SF-1/DAX-1 repression relief; inhibition, % at 6.8 µM; 370,000 compounds, 1.1% hits;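 active = inhibition above the mean over all tested compounds plus 3 SD, cut at about 3.6% in these data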;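 note: 0% = DAX-1 cells with DMSO and 100% = cells lacking DAX-1 with DMSO; higher inhibition means more luminescence from relief of DAX-1 repression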
DAX1 inh-2 – inhibits human nuclear receptor DAX1; HEK293 Gal4-DAX1 luciferase reporter, luminescence; P51843; inhibition, % at 6.75 µM; 340,000 compounds, 0.99% hits; AID 504766;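 active = inhibition above the mean over all tested compounds plus 3 SD, cut at about 4.2% in these data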;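 note: 0% = DAX1-transfected cells with DMSO and 100% = empty-vector control cells with DMSO; inhibition shows as a rise in luminescence from relieved DAX1 repression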
Target sequence (P51843 207-470 limits assumed): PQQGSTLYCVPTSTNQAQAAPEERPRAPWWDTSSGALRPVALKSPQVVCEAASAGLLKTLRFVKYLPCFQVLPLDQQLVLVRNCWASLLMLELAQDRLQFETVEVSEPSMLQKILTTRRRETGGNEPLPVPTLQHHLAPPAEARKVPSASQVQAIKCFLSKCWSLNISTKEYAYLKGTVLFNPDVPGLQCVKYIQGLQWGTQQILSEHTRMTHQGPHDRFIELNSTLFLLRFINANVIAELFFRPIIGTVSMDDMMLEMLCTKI
hcDAF-12 act – H. contortus DAF-12 activation, primary screen; HEK293 hcDAF-12 lit1-tk-luc reporter, luminescence; 0% DMSO, 100% Δ7-dafachronic acid; 370,000 compounds, 1.4% hits; activation, % at 6.8 µM; AID 652067;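 active = activation above the mean of all tested compounds plus 3 SD, cut at about 5.5% in these data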;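 note: 100% = response to 3 µM Δ7-dafachronic acid high control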
LXR ag – counter-screen for hcDAF-12 agonists: agonists of human LXR-beta. 3,400 tested, under 10 active. activation, % at 6.8 µM. shares compounds with hcDAF-12 act. HEK293 Gal4-LXR tk-luc reporter, luminescence, 24 h; normalized: DMSO 0%, positive control 100%;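 active = mean percent activation of the reporter above a cutoff set as the average over tested compounds plus their standard deviation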
Target sequence (P55055 whole entry, looked up, the tested form may be a part): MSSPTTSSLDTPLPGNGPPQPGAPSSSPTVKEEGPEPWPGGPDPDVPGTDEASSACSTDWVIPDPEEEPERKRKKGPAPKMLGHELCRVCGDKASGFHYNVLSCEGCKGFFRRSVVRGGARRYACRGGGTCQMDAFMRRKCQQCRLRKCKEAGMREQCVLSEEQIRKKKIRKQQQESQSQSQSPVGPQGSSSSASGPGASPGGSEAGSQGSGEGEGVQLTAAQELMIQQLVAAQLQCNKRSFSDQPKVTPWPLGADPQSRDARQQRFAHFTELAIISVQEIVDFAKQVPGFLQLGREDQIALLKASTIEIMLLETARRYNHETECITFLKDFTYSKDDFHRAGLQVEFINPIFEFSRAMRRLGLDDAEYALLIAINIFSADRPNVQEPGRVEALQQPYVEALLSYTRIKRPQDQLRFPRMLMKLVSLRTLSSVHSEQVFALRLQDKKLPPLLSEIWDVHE
hcDAF12 conf – hcDAF-12 agonism, confirmation assay; shares compounds with hcDAF-12 act; HEK293 hcDAF-12 lit1-tk-luc reporter, luminescence; % of Δ7-dafachronic acid response; activation, % at 6.8 µM; 3,400 compounds, 61% hits; AID 743032;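 active = mean activation across triplicate tests above the threshold derived from the earlier primary screen, cut at about 5.5% in these data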;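 note: 0% = DMSO only wells and 100% = 3 µM Δ7-dafachronic acid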
* hit, by the source's call; . = not tested or not shown. In the library only some 4.8% were active in any assay of this set; here they are far more common.

SMILES | hgDAF12 agonist | SMARCA2 act | ssDAF-12 act | DAX1 inh-1 | DAX1 inh-2 | hcDAF-12 act | LXR ag | hcDAF12 conf
CCCc1cc(=O)oc2cc(C)cc(OC(C)C(=O)NCc3ccncc3)c12 (stereo not given) | 0.5 | 1.4 | -1.2 | -1.8 | -0.3 | -0.6 | . | .
CCc1c(C)nc(SCC(N)=O)c(C#N)c1C | 1.0 | -1.0 | -1.0 | -0.1 | -0.5 | -1.7 | . | .
CCCNC(=O)c1cc(C2CCCN(C(=O)C3CCCCC3)C2)on1 (stereo not given) | -1.4 | 0.9 | -1.4 | 0.1 | . | 0.2 | . | .
CC(=O)c1cccc2c(O)c(C3=Nc4ccccc4C3=O)[nH]c12 | 4.9 | 2.4 | 1.2* | 1.2 | 0.4 | 6.6* | 0.6 | 7.1*
COc1ccccc1Cc1nc(-c2ccc(Br)o2)no1 | 3.6 | 0.3 | 0.7 | 2.8 | -1.8 | 8.1* | 0.2 | 8.0*
O=[N+]([O-])c1cccc2ccc(/C=C/c3ccc(F)cc3)nc12 | 14.2* | 2.9 | 0.4 | -0.1 | 0.5 | 8.5* | 0.3 | 6.0*
CC1=CC(c2ccc(Cl)cc2)n2nc(NC(=O)CCC(=O)O)nc2N1 (stereo not given) | -0.4 | 2.5 | -1.5 | 0.7 | 2.0 | -1.8 | . | .
COc1cc(Cc2nc3ccc(S(=O)(=O)N4CCOCC4)cc3[nH]2)cc(OC)c1OC | 1.3 | -0.5 | -1.5 | -0.7 | -0.1 | 8.0* | -0.3 | -0.6
CCOC(=O)Cc1csc(SCC(=O)NC2CCC(C)CC2)n1 (stereo not given) | 1.6 | 0.0 | 0.3 | 0.1 | 1.6 | 1.3 | . | .
CCc1c(C)nc(SCC(=O)c2cccs2)c(C#N)c1C | 5.7 | 7.6 | 0.8 | 2.0 | 2.5 | 8.2* | 1.0 | 8.7*
COc1ccc(CN(C(=O)c2cc3ccccc3oc2=O)C2CCS(=O)(=O)C2)cc1OC (stereo not given) | 9.9 | 3.3 | 0.5 | 1.1 | 0.0 | 10.1* | 0.6 | 3.1
CC(=O)OCc1nc2ccccc2s1 | 11.7* | 7.3 | 0.3 | 4.0* | 2.3 | 7.7* | 1.1 | 12.0*
CNCc1ccccc1OCC(=O)Nc1ccccc1 | 8.6 | 0.8 | 0.8 | 0.2 | 1.0 | 7.0* | 0.2 | 5.3
COc1cccc(CNC(=O)C2CC(=O)N(C3CCCCC3)C2)c1 (stereo not given) | 2.7 | 0.0 | -0.8 | -0.1 | 1.2 | -0.1 | . | .
O=C(Nc1c(-c2ccccc2)nc2ccccn12)c1ccco1 | -2.3 | 0.4 | -1.6 | 0.0 | 1.1 | -1.3 | . | .
Cc1ccc(C(=O)Oc2oc(-c3ccccc3)nc2C=Nc2ccc(N(C)C)cc2)cc1 | 12.4* | 1.3 | 1.8* | 2.2 | 2.1 | 8.1* | 0.3 | 1.5
CN(c1ccccc1)S(=O)(=O)c1ccc(C(=O)Nc2nnc(C3CC3)o2)cc1 | 0.8 | -4.3 | -1.0 | 0.0 | 1.2 | 7.2* | -0.1 | 0.4
O=C(Nc1ccccn1)c1onc2c1CCCC2 | 6.4 | 5.4 | -0.1 | 2.1 | -3.4 | 8.0* | 0.5 | 5.8*
O=C1c2cccc3cccc(c23)C(=O)N1CCc1ccccc1 | 8.4 | 3.5 | 2.1* | 1.5 | 1.5 | 14.5* | 0.7 | 9.4*
Cc1cccc2c(N=Nc3ccccc3)c(O)[nH]c12 | 21.9* | 3.3 | 4.4* | 2.4 | 5.4* | 14.2* | 2.1 | 21.0*
Cn1nc(-c2ccc(Cl)cc2)c2cc(C(=O)NCCCN3CCCC3)sc21 | 6.3 | 0.1 | 0.2 | 0.8 | 3.0 | 9.5* | -0.1 | 6.5*
Cc1ccc(NC(=O)c2cc3ccccc3o2)cc1Cl | 13.1* | 2.0 | 0.0 | 3.1 | 6.8* | 8.8* | 1.3 | 5.9*
COc1ccc(-n2c(SCC(=O)NCC3CCCO3)nc3c([nH]c4ccccc43)c2=O)cc1 (stereo not given) | 2.9 | -2.5 | 0.1 | 0.2 | 0.2 | 7.3* | -0.3 | 3.5
COc1cc(/C=C/C(=O)NC(C)C2CC3CCC2C3)cc(OC)c1OC (stereo not given) | 1.0 | -0.4 | -1.2 | -0.1 | -0.4 | -1.2 | . | .
Cc1cc(NC(=O)c2ccccc2Cl)ccc1NC(=O)c1ccccc1Cl | -0.8 | 0.7 | 0.0 | -0.2 | -1.1 | -3.3 | . | .
SMILES | hgDAF12 agonist | SMARCA2 act | ssDAF-12 act | DAX1 inh-1 | DAX1 inh-2 | hcDAF-12 act | LXR ag | hcDAF12 conf
O=C1CCC([N+](=O)[O-])C(c2ccc3c(c2)OCO3)N1 (stereo not given) | -1.0 | -0.7 | -1.4 | -0.8 | 0.2 | 0.4 | . | .
COc1ccc(S(=O)(=O)N2CCCC(C(=O)NC3CC3)C2)cc1Cl (stereo not given) | 1.1 | 0.8 | -1.0 | -0.2 | -0.5 | 0.8 | . | .
CC1(C(=O)NS(=O)(=O)c2cccc(OC(F)F)c2)CCN1C(=O)CC(c1ccccc1)c1ccccc1 (stereo not given) | -1.7 | 1.3 | -1.2 | -0.9 | . | 0.1 | . | .
Cc1ccc(OCC(=O)Nc2ccc3c(c2)CCC3)c([N+](=O)[O-])n1 | 3.4 | 3.4 | -1.5 | 1.3 | 0.7 | 5.2 | . | .
O=C1C=CC(=O)N1c1cccc2cccnc12 | 2.5 | 1.5 | -0.6 | -1.0 | -1.5 | 0.4 | . | .
O=C(Nc1cccc(-c2nnc(-c3ccco3)o2)c1)C(c1ccccc1)c1ccccc1 | 0.2 | -3.1 | -1.7 | -0.5 | -1.3 | -2.3 | . | .
COc1ccc(C#Cc2c(-c3ccccc3)n(C)c3ccccc23)cc1 | -0.1 | -0.2 | 0.0 | -0.2 | 1.4 | 2.8 | . | .
CC(=O)C1=C(O)C(=O)N(c2ccc(Br)cc2)C1c1ccc(Br)cc1 (stereo not given) | 5.2 | 0.5 | -0.1 | 0.5 | 1.0 | -0.7 | . | .
CC(C)(C)c1ccc(C(=O)N2CCC2(C)C(=O)NCc2cccs2)cc1 (stereo not given) | -2.5 | -2.7 | -1.6 | -3.8 | . | -1.9 | . | .
CCCCNS(=O)(=O)/C=C/c1cc(C)ccc1CNC(=O)OC(C)(C)C | -0.5 | -3.9 | -1.8 | -1.5 | . | -4.0 | . | .
O=C1C=C(Nc2ccccc2)C(=O)c2ccccc21 | 8.4 | 4.2 | 0.1 | 0.1 | -1.4 | 7.6* | 1.5 | 7.0*
COc1ccc(N2CCN(C(=O)C(=O)c3ccc(F)cc3)CC2)cc1 | 0.2 | -4.9 | -1.0 | -2.4 | . | 0.1 | . | .
Cc1c(C(=O)N2CCc3ccccc32)oc2ccccc12 | 18.9* | 5.8 | 4.6* | 4.4* | 2.7 | 14.3* | 1.4 | 18.5*
Cc1ccc(N=Nc2c(C)[nH]n(C(N)=S)c2=O)cc1C | 6.2 | 2.6 | 0.1 | 1.5 | -0.1 | 9.2* | 1.4 | 11.5*
Cc1ccc(-c2cc3onc(-c4ccccc4)c3c(=O)n2C)cc1 | -3.8 | -1.4 | -1.6 | 1.0 | 2.5 | 0.3 | . | .
CC(=O)c1c(CC(=O)O)[nH]n(-c2nc3ccccc3s2)c1=O | 6.9 | -1.1 | -0.3 | 1.5 | 1.3 | 6.6* | 0.0 | 4.6

Compound activity deposited in PubChem by The Scripps Research Institute Molecular Screening Center.
